Data on 63 compounds can be found in PubChem BioAssay AID1460 (National Center for Advancing Translational Sciences (NCATS), 2008).

Structures are written as SMILES. About 5,800 (2.1%) of roughly 270,000 compounds were called active. Another 16% or so got no clear call; they are omitted. Calls follow the shape of the dose curve; as a rule, active = well fitted inhibition curve with a large enough effect; inconclusive = small, poorly fitted or top-dose-only effect; inactive = flat fitted curve, though single readings scatter. The entries come from a sample that favours actives as a whole.
% is scaled to controls: 0 for no effect and ±100 for the full control effect; potency is read from the fitted curve at half-maximal effect.

The target of the test is Microtubule-associated protein tau (Homo sapiens) (UniProt P10636). Description: qHTS for Inhibitors of Tau Fibril Formation, Thioflavin T Binding. Also: nearly all actives have a fitted effect of over 55% in size. Particulars: recombinant tau K18 P301L (four-repeat tau fragment), heparin-induced fibrillization, ThT fluorescence; series mostly up to 57.4 µM; activity, negative = inhibition: at the top concentration. A digest of the protocol: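 Heparin-induced (20 uM) aggregation of recombinant human K18 P301L tau, 15 uM unlabeled with 0.24 uM labeled, pH 7 acetate buffer, 6 hr at 37 C with compound. Fibrils quantified by 30 uM ThT fluorescence after 1 hr ambient incubation.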
Chain of Microtubule-associated protein tau (Homo sapiens) (P10636 561-689 P618L limits assumed): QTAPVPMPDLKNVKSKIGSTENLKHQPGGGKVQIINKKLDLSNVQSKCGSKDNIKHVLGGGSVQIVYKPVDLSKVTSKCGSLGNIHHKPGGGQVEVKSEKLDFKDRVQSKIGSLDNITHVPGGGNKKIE
On the technique in general: Quantitative high-throughput screening tests each substance at several concentrations.
For the compound `Cc1cc(OCC(=O)Nc2ncn[nH]2)c(C)c(C)c1Br`, the “activity, negative = inhibition” value was 1.95% (inactive). Still for that read-out and setting: then `CC(=O)NC(Cc1ccccc1)C(=O)NC1CCN(c2ncccc2[N+](=O)[O-])CC1` (stereo not drawn), with 2.41% (inactive).

Take `CN(C)CCCN(C(=O)COc1ccccc1)c1nc2c(Cl)cccc2s1`: the “activity, negative = inhibition” value is 3.98% (inactive). In the case of `COc1ccc2nc(NC(=O)c3ccc(Br)s3)sc2c1`, the “activity, negative = inhibition” value was -9.29% (inactive). `COc1ccccc1Nc1c2c(nc3ccc(NC(=O)/C=C/c4cc(OC)c(OC)c(OC)c4)cc13)CCCC2`: the Potency was 14.1 µM (active). In the case of `Cc1ccc(N2C(=O)C3C(c4ccccc4)(C2=O)C3(c2ccccc2)c2ccccc2)cc1` (stereo not drawn), the “activity, negative = inhibition” value was 4.8% (inactive).

In the case of `CCc1ccc2nc3sc(C(=O)Nc4nnc(CC)s4)c(N)c3cc2c1`, the Potency is 3.98 µM (active). Take `O=C1c2ccccc2-c2ncnc3c(N4CCOCC4)cc(N4CCOCC4)c1c23`: the Potency was 8.91 µM (active). As for `O=C(Nc1ccc(Br)cc1)c1ccc(Br)c(S(=O)(=O)NCc2ccccc2)c1`, the “activity, negative = inhibition” value is 6.02% (inactive). With `Oc1ccc(/C=N/Nc2nc(-c3ccccc3F)nc3ccccc23)c(O)c1`, the Potency is 4.47 µM (active). As for `O=C1CC(c2ccccc2)=NN1c1ccc([N+](=O)[O-])cc1`, the Potency was 11.2 µM (active). Consider `CCOc1cccc(/C=N/NC(=S)NCCN2CCOCC2)c1O`, for which the “activity, negative = inhibition” value was -6.58% (inactive). On the same count and under the same terms, then `Cc1ccc(S(=O)(=O)c2cn(Cc3ccccc3)c3cc(N4CCCC4)c(F)cc3c2=O)c(C)c1`, with 9.83% (inactive). Turning to `Cc1ccc(Cn2c(=O)n(-c3ccc(C)cc3)c(=O)c3c2c2cc(C)ccc2n3C)cc1`, the “activity, negative = inhibition” value was 5.05% (inactive). For the compound `COc1ccccc1N1CCN(C(CNC(=O)C(=O)NCc2ccc(C)cc2)c2cccnc2)CC1` (stereo not drawn), the “activity, negative = inhibition” value is -5.42% (inactive). For the compound `Nc1[nH][nH]c(=O)c1N=Nc1ccc2c(c1)OCO2`, the Potency is 11.2 µM (active). On to `COc1ccc(OC)c(Nc2nc(-c3ccc(O)c(O)c3)cs2)c1`, for which the Potency is 10 µM (active).

`C/C(=N/Nc1nc(-c2ccccc2)c(CC(=O)O)s1)c1ccccc1`: the Potency was 12.6 µM (active). As for `CCOc1ccc(N=C2NC(=O)S/C2=C\c2ccc(O)cc2)cc1`, the Potency is 3.55 µM (active). Regarding `CCOC(=O)CC1C(=O)NCCN1c1nc2c(C)cccn2c(=O)c1/C=C1\SC(=S)N(C(C)CC)C1=O` (stereo not drawn), the Potency is 7.94 µM (active). Take `O=C(CSc1nnc(-c2ccccc2F)o1)Nc1cccc(C(F)(F)F)c1`: the “activity, negative = inhibition” value is -3.91% (inactive).

On to `Cc1ccc(Nc2c3c(nc4ccccc24)CCC3)cc1`, for which the “activity, negative = inhibition” value is -3.18% (inactive). As for `O=C(Cc1ccccc1)Nc1sc2c(c1C(=O)Nc1ccc(Br)cc1)CCC2`, the “activity, negative = inhibition” value is -1.03% (inactive). The same measure, in the same setting: for `COc1ccc(CN2C(=O)CC(Cc3ccc(C)cc3)C2=O)cc1OC` (stereo not drawn) the value was -2.42% (inactive).

Take `COc1ccc(-c2nc3sc(CCNS(=O)(=O)c4ccc(F)c(C)c4)c(C)n3n2)cc1`: the “activity, negative = inhibition” value was -9.65% (inactive). On to `Clc1cccc(-n2ncc3c(NCCc4ccccc4)ncnc32)c1`, for which the “activity, negative = inhibition” value is -9.03% (inactive).

On to `CCN1CCN(c2ncc3c(n2)CC(c2ccccc2O)CC3=O)CC1` (stereo not drawn), for which the “activity, negative = inhibition” value is -2.07% (inactive). For the compound `C=Cc1ccc(Cn2c(C(=O)O)c(CNC3CCCC3)c3ccc(C)cc32)cc1`, the “activity, negative = inhibition” value is -6.7% (inactive).

Regarding `COC(=O)c1scc(-c2ccccc2)c1S(=O)(=O)Nc1ccccc1`, the “activity, negative = inhibition” value was -4.33% (inactive).

Consider `CCOc1ccc(/C=N/Nc2nncc(-c3ccccc3)n2)cc1OC`, for which the Potency is 2.24 µM (active). On to `CCOC(=O)c1ccc(NC(=O)Cn2cc(S(=O)(=O)Cc3ccccc3F)c3ccccc32)cc1`, for which the “activity, negative = inhibition” value was 1.94% (inactive). On the same count and under the same terms, then `CC1=CC(C)(C)N(C(=O)CSc2nnc(-c3ccccc3)o2)c2ccc(C)cc21`, with -11.5% (inactive); and `CCCCc1nnc(NC(=O)CSc2nc(C)cc(=O)[nH]2)s1`, with -3.3% (inactive).

For the compound `O=[N+]([O-])c1cccc2ncccc12`, the “activity, negative = inhibition” value is 6.12% (inactive). The same measure, in the same setting: then `COc1ccc(NC(=O)CSc2nc3ccccc3n2CC(=O)N2CCCCC2C)cc1` (stereo not drawn), with 1.12% (inactive); and `CCc1ccc(NS(=O)(=O)c2ccc3[nH]cc(C(=O)NCCc4cccc(C)c4)c(=O)c3c2)cc1`, with -0.768% (inactive). With `CN(Cc1ccccc1)c1ccc(-c2nc(-c3ccccc3)no2)cc1[N+](=O)[O-]`, the “activity, negative = inhibition” value was -1.66% (inactive). Same read-out and setting: then `COc1cc(NC(=O)C2CCN(c3cnccn3)CC2)cc(OC)c1`, with 0.931% (inactive); and `CCOc1ccc(N=C2SC(C(=O)O)CC(=O)N2C)cc1` (stereo not drawn), with 8.58% (inactive); and `CCc1nnc(SCC(=O)Nc2cc(OC)ccc2OC)nc1CC`, with -13.1% (inactive).

On to `Cc1nc(N2CCOCC2)nc2c1CCCC2`, for which the “activity, negative = inhibition” value was -16.3% (inactive). On the same count and under the same terms, then `COc1cc(Cl)c(C)cc1Nc1nnc(-n2nc(C)cc2C)c2ccccc12`, with -5.87% (inactive); and `COc1ccc(Br)cc1/C=N/n1c(C)nnc1C`, with -2.94% (inactive); and `Cc1[nH]c2ccccc2c1/C=N\NC(=O)Cn1nnc(-c2ccccc2)n1`, with 3.95% (inactive). `Cc1cccc(C2C3=C(CCCC3=O)N=C3c4ccccc4C(=O)C32)c1` (stereo not drawn): the Potency is 14.1 µM (active).

As to `O=C(NCc1ccccn1)c1ccc2nc(-c3ccco3)c(-c3ccco3)nc2c1`, the Potency is 12.6 µM (active).

As for `Nc1nc(SCc2ccccc2Cl)n[nH]1`, the “activity, negative = inhibition” value is -8% (inactive). As to `CCc1nc2cccnc2n1-c1ccc(CC(=O)Nc2c(C)cccc2C)cc1`, the “activity, negative = inhibition” value was -7.47% (inactive).

Regarding `CCS(=O)(=O)N1CCc2cc(C(=O)NCc3ccc(C)cc3)ccc21`, the “activity, negative = inhibition” value is 6.94% (inactive).

Turning to `CC(C)OCCCn1c(SCC(=O)c2ccccc2)nc2c(sc3ccccc32)c1=O`, the “activity, negative = inhibition” value was -3.27% (inactive).

As for `COC(=O)CC1=NN(c2ccccc2)C(=O)C1`, the “activity, negative = inhibition” value was -12.9% (inactive). Still for that read-out and setting: for `Cc1ccc(-n2c(SCC(=O)c3ccccc3)nc3c([nH]c4ccccc43)c2=O)cc1` the value was 11% (inactive); for `COc1ccc(N2CCN(C(C)=C3C(=O)c4ccccc4C3=O)CC2)cc1`, 18.2% (inactive). On the same count and under the same terms, for `C=CCOc1ccc(/C=N/NC(=O)C(C)Sc2ccccn2)cc1OCC` (stereo not drawn) the value was -0.608% (inactive). The same measure, in the same setting: then `CC(=O)N(C)c1ccc(NC(=O)C(F)(F)F)cc1`, with -4.07% (inactive); and `COc1ccc(CNC(=O)CSc2nc3ccccc3nc2Cc2ccccc2)cc1`, with 0.19% (inactive).

On to `CCN(CC)S(=O)(=O)c1cc([N+](=O)[O-])ccc1N=Nc1c(O)n(C)c2ccccc12`, for which the “activity, negative = inhibition” value is -9.16% (inactive). Still for that read-out and setting: then `Cc1cccn2c(=O)c(/C=C3\SC(=S)N(CC(C)C)C3=O)c(NCCCOC(C)C)nc12`, with -13.2% (inactive); and `COc1ccc(-c2nc(Cn3c(=O)cc(C)c4c(C)nn(-c5ccccc5)c43)c(C)o2)c(OC)c1`, with -0.776% (inactive); and `O=C(Nc1nc2ccccc2s1)c1ccc2c(c1)OCO2`, with -0.597% (inactive). Still for that read-out and setting: then `Cc1ccc(C)c(Oc2c(C(F)(F)F)oc3c(CN4CCN(C)CC4)c(O)ccc3c2=O)c1`, with 5.1% (inactive).

`COc1cccc(NC(=O)CSC2=Nc3ccccc3C3=NC(CC(=O)NC4CCCCC4)C(=O)N23)c1` (stereo not drawn): the “activity, negative = inhibition” value was -7.37% (inactive). Same read-out and setting: for `COc1ccc(OCc2ccc(-c3nc(C#N)c(N4CCN(c5ccccc5)CC4)o3)o2)cc1` the value was -13% (inactive).
